Test results reported in PubChem BioAssay AID1903 (Southern Research Specialized Biocontainment Screening …, 2009).
In all, about 310,000 compounds went through this assay and about 1,200 (0.39%) were called active. The rule behind the calls is not given here. The list is a sample of the results. Potency and affinity values are given separately.

Target: Large T antigen (Simian virus 40) (UniProt P03070)
Assay: TAg ATPase/helicase activity blockers – biochemical (AID 1903)
Conditions: SV40 large T antigen ATPase/helicase inhibition assay; at 20 µM; hits give high values

Sequence of Large T antigen (Simian virus 40) (P03070 whole entry, looked up): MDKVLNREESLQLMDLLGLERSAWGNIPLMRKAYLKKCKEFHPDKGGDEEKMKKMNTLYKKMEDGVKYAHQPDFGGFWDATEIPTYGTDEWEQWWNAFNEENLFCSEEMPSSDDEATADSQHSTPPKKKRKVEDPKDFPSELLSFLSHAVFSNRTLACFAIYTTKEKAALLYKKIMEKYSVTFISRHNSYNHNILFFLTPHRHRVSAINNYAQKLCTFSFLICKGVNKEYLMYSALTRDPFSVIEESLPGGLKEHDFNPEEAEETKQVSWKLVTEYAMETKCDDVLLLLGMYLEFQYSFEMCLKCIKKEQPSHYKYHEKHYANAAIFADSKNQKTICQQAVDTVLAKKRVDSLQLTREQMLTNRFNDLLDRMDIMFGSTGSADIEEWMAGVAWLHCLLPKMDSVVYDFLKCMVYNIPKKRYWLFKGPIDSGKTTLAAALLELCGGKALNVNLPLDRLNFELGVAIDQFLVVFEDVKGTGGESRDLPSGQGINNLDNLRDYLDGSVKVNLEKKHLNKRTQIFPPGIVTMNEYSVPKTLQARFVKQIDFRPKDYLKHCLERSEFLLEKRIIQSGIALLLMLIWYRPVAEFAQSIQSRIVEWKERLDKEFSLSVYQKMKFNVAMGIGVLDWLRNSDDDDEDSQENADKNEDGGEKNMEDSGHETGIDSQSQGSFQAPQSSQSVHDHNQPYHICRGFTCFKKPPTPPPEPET

inhibition, inactive:
CCN(Cc1ccccc1)C(=O)CCS(=O)(=O)c1ccc2c(c1)NC(=O)CO2 6.63%
COc1cccc(/C=N\NC(=O)Cn2nnc3ccccc32)c1O 34.8%
COc1cccc(/C=N/NC(=O)CCn2nnc3ccccc32)c1 9.43%
COc1ccc(/C=N/NC(=O)C(C)n2nnc3ccccc32)cc1OC (configuration not stated) -3.35%
COc1ccc(Cn2nnc3ccccc32)cc1 0.77%
COc1cc(Cn2nnc3ccccc32)cc(Br)c1O 29.6%
COc1ccc(/C=N/NC(=O)CCn2nnc3ccccc32)cc1 3.72%
COc1cccc(/C=N/NC(=O)C(C)n2nnc3ccccc32)c1 (configuration not stated) 23.4%
CN(C)c1ccc(/C=N/NC(=O)Cn2nnc3ccccc32)cc1 14.7%
O=C(Cn1ccc2ccccc2c1=O)NCC(=O)N1CCN(c2ccccc2F)CC1 5.42%
CC(=O)Nc1ccccc1OC(C)C(=O)N1CC(C)CC(C)C1 (configuration not stated) 2.89%
CCOc1ccc(NC(=O)N2CCC(n3nnc4cc(C)ccc43)CC2)cc1 -5.9%
Cn1c(=O)cc(SCC(=O)Nc2ccccn2)c2ccccc21 18.7%
COC(=O)c1ccccc1NC(=O)N1CCN(S(C)(=O)=O)CC1 5.14%
CCNC(=S)N(CCc1ccccc1C)Cc1cc2cc(OC)c(OC)cc2[nH]c1=O 2.57%
COc1ccc(N(CC(=O)NCc2ccc(F)cc2)C(=O)c2snc(C(N)=O)c2N)cc1OC 5.71%
CSc1ccc(C#N)cc1NC(=O)c1cccnc1Cl 1.02%
C/C(=N\NC(=O)Cn1ccc(C(F)(F)F)n1)c1ccc(N2CCOCC2)cc1 5.06%
COc1cc(/C=N\NC(=O)Cn2nnc3ccccc32)cc(OC)c1OC 4.84%
COc1ccc(/C=N/NC(=O)CCn2nc(C)cc2C)cc1O 32.7%
COc1cc(/C=N/NC(=O)CCn2c3ccccc3c3ccccc32)ccc1O 13.3%
COc1ccc(/C=N/NC(=O)CCc2c(C)n[nH]c2C)cc1O 33.9%
COc1ccc(/C=N/NC(=O)CCc2c(C)n[nH]c2C)cc1OC 0.79%
COc1ccc(O)c(/C=N\NC(=O)CCn2nnc3ccccc32)c1 9.4%
COc1ccc(/C=N/NC(=O)Cn2nnc3ccccc32)cc1OC 9.9%
CCOc1cc(/C=N/NC(=O)CCn2nc(C)cc2C)ccc1O 33.9%
CC1CCCN(C(=O)N2c3ccccc3Sc3ccccc32)C1 (configuration not stated) 6.24%
CCOC(=O)c1c(-c2ccccc2)csc1NC(=O)c1ccc(S(=O)(=O)N2CCOCC2)cc1 11.2%
C=CCn1c(COc2ccc(Cl)cc2)nnc1SCC(=O)Nc1ccc(S(N)(=O)=O)cc1 -7.84%
COc1cccc2cc(-c3nnc(-c4ccccc4)o3)c(=O)oc12 3.9%
COC(CN(C)C(C(=O)NC1CCCCC1)c1ccccc1)OC (configuration not stated) -3.44%
Cc1cc(C)cc(NC(=O)Nn2cnnc2)c1 14.3%
CCCCN(Cc1ccccc1)C(=O)CCN1C(=O)C2C3C=CC(C3)C2C1=O (configuration not stated) 8.63%
Cc1cc([N+](=O)[O-])ccc1NC(=O)c1cncc(Br)c1 12.5%
COC(=O)c1ccc(S(=O)(=O)c2ccc(Cl)cc2)c(N)c1 13.4%
COC(=O)c1ccc(C(=O)NC2CCSc3ccccc32)cc1 (configuration not stated) 6.81%
CC(C)CCN1CCN=C1Nc1ccccc1 0.58%
Cn1c(SCc2ccc([N+](=O)[O-])cc2)nc2c(c1=O)SCC2 3.17%
Fc1ccc2nc(N3CCOCC3)sc2c1 -1.3%
Nc1nc2ccc(S(=O)(=O)c3ccc4nc(N)sc4c3)cc2s1 10.5%
c1ccc2sc(N3CCOCC3)nc2c1 20.2%
CC(C)c1ccc2nc(N)sc2c1 8.35%
CC(Sc1nc2c(c(=O)[nH]1)CCCC2)C(=O)Nc1ccccc1C#N (configuration not stated) 6.43%
O=C(N/N=C/c1cnc(N2CCOCC2)s1)c1ccccc1 11.5%
O=C(COc1ccccc1)NCC(=O)NC1=NCCS1 3.88%
COc1cc(/C=C/C(=O)OCC(=O)NC2CCS(=O)(=O)C2)ccc1O (configuration not stated) 34%
COc1cc(/C=C/C(=O)OCC(=O)N(C)C2CCS(=O)(=O)C2)ccc1OC(F)F (configuration not stated) -1.47%
Cc1ccc(NC(=O)CN(C)S(=O)(=O)c2ccc3[nH]c(=O)oc3c2)c(C)c1 10.9%
CC1CC(C)CN(CC(=O)N2CCc3[nH]c4ccccc4c3C2)C1 (configuration not stated) -3.87%
O=C1/C(=C\c2ccco2)SC(=S)N1C1CCS(=O)(=O)C1 (configuration not stated) 22.2%
Cc1ccc(/C=C2/SC(=S)N(C3CCCCC3)C2=O)o1 31.8%
O=C1/C(=C/c2ccco2)SC(=S)N1C1CCS(=O)(=O)C1 (configuration not stated) 33.6%
Cc1ccc(/C=C2\SC(=S)N(C3CCS(=O)(=O)C3)C2=O)o1 (configuration not stated) 9.87%
COc1ccc(C2C(C(=O)Nc3ccc(OC)c(OC)c3)c3ccccc3C(=O)N2C)cc1 (configuration not stated) 5.35%
CCOC(=O)c1ccc(NC(=O)CN2CCN(Cc3ccccc3)CC2)cc1 -0.24%
O=C1NC(=O)/C(=C\c2cn(Cc3ccccc3F)c3ccccc23)N1 8.29%
COc1cc(C(=O)N/N=C(\C)c2ccc(NC(=O)Cc3ccccc3)cc2)ccc1O 37.2%
C/C(=N\NC(=O)CCc1c(C)n[nH]c1C)c1ccc([N+](=O)[O-])cc1 3.31%
C/C(=N\NC(=O)Cc1ccc(F)cc1)c1ccc(O)cc1 36.9%
C/C(Cn1nc([N+](=O)[O-])cc1C)=N\NC(=O)c1ccc(C(C)(C)C)cc1 9.13%
COc1cc(/C(C)=N/NC(=O)CN2CCN(S(=O)(=O)c3ccc(C)cc3)CC2)ccc1O 20.9%
COc1ccc(C(=O)N/N=C(\C)Cn2nc([N+](=O)[O-])cc2C)cc1 8.1%
